Drawing on PubChem BioAssay (NCI), this text covers growth for eight molecules.

Each structure is given as a SMILES string. This is part of a sample that, as a whole, favours compounds with a hit. Of some 83,000 tested, about 20% had one in any assay.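 A percent growth of 40 corresponds to 60% growth inhibition; 0 means no net growth; -100 means all cells died. Active threshold: below 10.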 A number with no mark means an inactive call. Activity calls are given as the source filed them.

Holding throughout (assay): NCI-60 one-dose screen, 48 h (100 = growth as untreated, 0 = no growth, -100 = all killed)
The test system of one assay is HL-60(TB) leukemia. The conditions noted are these: 10 µM unless noted.
For another assay, the system named is NCI-H226 lung. The note with it: 10 µM.
In another assay the test system is NCI-H322M lung. The conditions noted are these: 10 µM.
The next assay has as its system HOP-62 NSCLC. The note with it: 10 µM.
In a further assay the test system is NCI-H460 lung. The conditions noted are these: 10 µM.
A further assay relates to A549/ATCC NSCLC. The conditions noted are these: 10 µM.
The next assay deals with DU-145 prostate. The note with it: 10 µM.
A further assay deals with SF-268 CNS. The conditions noted are these: 10 µM.
Another assay deals with SF-295 CNS. The conditions noted are these: 10 µM.
The next assay has as its system SF-539 CNS. The conditions noted are these: 10 µM.
In another assay the test system is M14 melanoma. The conditions noted are these: 10 µM.
Another assay relates to HCT-15 colon. The note with it: 10 µM.
The next assay relates to HT29 colon. The conditions noted are these: 10 µM.
In a further assay the test system is SNB-75 CNS. The conditions noted are these: 10 µM.
A further assay concerns SNB-19 CNS. The note with it: 10 µM.
In a further assay the test system is U251 CNS. The conditions noted are these: 10 µM.
For the next assay, the system named is PC-3 prostate. The conditions noted are these: 10 µM.
The test system of the next assay is SK-MEL-5 melanoma. The note with it: 10 µM.
In the next assay the test system is UACC-62 melanoma. The conditions noted are these: 10 µM.
A further assay concerns SK-MEL-28 melanoma. The note with it: 10 µM.

On to `Nc1cccnc1/C=N/NC(=S)NCCNC(=O)c1ccc(-n2nc(-c3ccccc3O)nc2-c2ccccc2O)cc1`, for which the growth in the assay on HL-60(TB) leukemia is -8.62% (active).

With `CC12OOC(C)(OO1)C2CCC(=O)OCCNc1ccnc2cc(Cl)ccc12` (stereo not given), the growth is 98% with NCI-H226 lung; 96.6% in the assay on NCI-H322M lung; 96.8% in the assay on HOP-62 NSCLC; 45.2% in the assay on NCI-H460 lung; 9.38% (active) in the assay with A549/ATCC NSCLC; -53.9% (active) in the assay with DU-145 prostate. The growth in the assay with SF-268 CNS was 97%; in the assay with SF-295 CNS, 83%; in the assay on SF-539 CNS, 35.6%; in the assay with M14 melanoma, 14.6%; in the assay with HCT-15 colon it was -73.2% (active); with HT29 colon it was -59.8% (active). Moreover, the growth with SNB-75 CNS was 90.5%; in the assay on SNB-19 CNS, 97.6%; with U251 CNS, 105%; in the assay with PC-3 prostate it was 53.6%; with SK-MEL-5 melanoma it was 36.5%; in the assay with UACC-62 melanoma, 88.1%. Also, the growth is 93% in the assay on SK-MEL-28 melanoma and -40.3% (active) in the assay on HL-60(TB) leukemia.

Turning to `COC(=O)C[C@](O)(CCC(C)C)C(=O)O[C@H]1C(OC)=C[C@@]23CCCN2CCc2cc4c(cc2[C@@H]13)OCO4`, the growth in the assay on NCI-H226 lung is -20.4% (active); with NCI-H322M lung, -9.27% (active); in the assay with HOP-62 NSCLC, 4.64% (active); with NCI-H460 lung, -26.2% (active); with A549/ATCC NSCLC, -20.5% (active); in the assay with DU-145 prostate it was -24.1% (active). Also, the growth was -21.7% (active) in the assay on SF-268 CNS; -23.6% (active) in the assay with SF-295 CNS; -51.4% (active) with SF-539 CNS; -76.4% (active) in the assay with M14 melanoma; -29.7% (active) in the assay on HCT-15 colon; -47.5% (active) with HT29 colon. Moreover, the growth in the assay on SNB-75 CNS was -48.8% (active); in the assay on SNB-19 CNS, -28.3% (active); in the assay on U251 CNS, -25.2% (active); in the assay with PC-3 prostate it was -23.5% (active); in the assay on SK-MEL-5 melanoma, -70.4% (active); in the assay on UACC-62 melanoma it was -25.2% (active). Also, the growth in the assay with SK-MEL-28 melanoma is -32.9% (active); with HL-60(TB) leukemia, -38.5% (active).

For `CC(=O)Oc1ccccc1C(=O)[Se]C(=NC(C)C)NC(C)C`, the growth was -67.2% (active) in the assay on NCI-H226 lung; -82.6% (active) in the assay on NCI-H322M lung; -70.9% (active) in the assay on HOP-62 NSCLC; -70.2% (active) with NCI-H460 lung; -3.31% (active) with A549/ATCC NSCLC; -92.6% (active) in the assay with DU-145 prostate. In addition, the growth in the assay on SF-268 CNS is -30.9% (active); in the assay on SF-295 CNS it was -79% (active); in the assay on SF-539 CNS it was -98% (active); in the assay on M14 melanoma, -92.7% (active); in the assay with HCT-15 colon it was -45.6% (active); in the assay with HT29 colon, -57% (active). Besides, the growth with SNB-75 CNS was -94.6% (active); with SNB-19 CNS, -88.5% (active); with U251 CNS it was -87.8% (active); in the assay with PC-3 prostate, -62.9% (active); with SK-MEL-5 melanoma, -84.4% (active); with UACC-62 melanoma it was -44.2% (active). In addition, the growth is -85.5% (active) with SK-MEL-28 melanoma and -41.3% (active) in the assay on HL-60(TB) leukemia.

`C#CC[Se]C(=O)c1ccc(C(=O)[Se]CC#C)s1`: the growth in the assay on NCI-H226 lung was 76.5%; in the assay with NCI-H322M lung it was 14.5%; in the assay with HOP-62 NSCLC it was 29.8%; in the assay on NCI-H460 lung it was 40.9%; in the assay on A549/ATCC NSCLC, 31.1%; with DU-145 prostate, 56%. The growth in the assay on SF-268 CNS was 105%; with SF-295 CNS it was 13.3%; in the assay with SF-539 CNS, 65.5%; with M14 melanoma, 73.7%; in the assay with HCT-15 colon, 93.2%; with HT29 colon, 63.6%. The growth in the assay on SNB-75 CNS was 109%; with SNB-19 CNS, 58.7%; in the assay on U251 CNS it was 44.7%; in the assay with PC-3 prostate, 44.9%; in the assay with SK-MEL-5 melanoma, 96.6%; in the assay on UACC-62 melanoma it was 92.3%. For the same molecule, the growth with SK-MEL-28 melanoma was 104%; in the assay on HL-60(TB) leukemia it was -19.7% (active).

For `CC(C)N=C([Se])NC(=O)c1ccccc1`, the growth in the assay with NCI-H226 lung is -33.5% (active); with NCI-H322M lung it was -3.38% (active); with HOP-62 NSCLC, 8.36% (active); in the assay on NCI-H460 lung, -25.8% (active); in the assay with A549/ATCC NSCLC, 8.83% (active); in the assay on DU-145 prostate, -74.6% (active). Besides, the growth is 14.3% in the assay on SF-268 CNS; -23.9% (active) with SF-295 CNS; -82.9% (active) with SF-539 CNS; -65.2% (active) in the assay with M14 melanoma; 1.65% (active) with HCT-15 colon; 12.5% in the assay on HT29 colon. In addition, the growth was -49.5% (active) in the assay on SNB-75 CNS; 11.4% with SNB-19 CNS; -59.4% (active) in the assay on U251 CNS; -21.8% (active) with PC-3 prostate; -57.1% (active) with SK-MEL-5 melanoma; -35.3% (active) in the assay on UACC-62 melanoma. Further, the growth is -43.9% (active) in the assay on SK-MEL-28 melanoma and -15.4% (active) in the assay on HL-60(TB) leukemia.

In the case of `COc1cc(OC)c(S(=O)(=O)N(CCCl)CCCl)cc1C(=O)/C=C/c1cc(OC)c(OC)c(OC)c1`, the growth with NCI-H226 lung is 7.87% (active); in the assay with NCI-H322M lung, 12.9%; in the assay with HOP-62 NSCLC it was -5.79% (active); in the assay with NCI-H460 lung, 1.08% (active); with A549/ATCC NSCLC it was 3.9% (active); with DU-145 prostate, -30.3% (active). For the same molecule, the growth is 2.74% (active) with SF-268 CNS; 0.899% (active) in the assay on SF-295 CNS; -74.1% (active) in the assay on SF-539 CNS; -59.4% (active) in the assay on M14 melanoma; -25.1% (active) in the assay with HCT-15 colon; -58.7% (active) with HT29 colon. Also, the growth with SNB-75 CNS is -78.2% (active); with SNB-19 CNS, -38.6% (active); in the assay with U251 CNS, -79.6% (active); in the assay on PC-3 prostate, 10.3%; with SK-MEL-5 melanoma, -71.3% (active); in the assay on UACC-62 melanoma, -33.9% (active). Also, the values for the growth in the assay with SK-MEL-28 melanoma and in the assay on HL-60(TB) leukemia were -68.5% (active) and -25.8% (active), respectively.

For `COP(=O)(CC(F)(F)C(F)(F)F)OC`, the growth in the assay on NCI-H226 lung was -55.6% (active); in the assay with NCI-H322M lung it was 109%; in the assay with HOP-62 NSCLC it was 99.7%; in the assay on NCI-H460 lung, 95.9%; with A549/ATCC NSCLC, 87.4%; with DU-145 prostate it was 9.69% (active). Moreover, the growth with SF-268 CNS is 88.4%; with SF-295 CNS it was 100%; with SF-539 CNS, 4.99% (active); in the assay with M14 melanoma it was -65.3% (active); in the assay on HCT-15 colon, -15.2% (active); in the assay on HT29 colon, -35.5% (active). For the same molecule, the growth with SNB-75 CNS is 87.5%; in the assay on SNB-19 CNS, 101%; in the assay with U251 CNS it was 81.7%; with PC-3 prostate, 69.5%; in the assay with SK-MEL-5 melanoma, 80.8%; in the assay on UACC-62 melanoma, 65.3%. Besides, the growth in the assay with SK-MEL-28 melanoma is -58.1% (active).
